Assay outcomes deposited in PubChem BioAssay by National Center for Advancing Translational Sciences (NCATS).
PKM2 inh – inhibitors of human pyruvate kinase M2; Potency, µM (doses to about 57.5 µM), inactives show top-dose activity change, negative = inhibition, actives largely listed as inhibitors; P14618; actives 0.058% (n = 260,000); purified PKM2, ATP generation, Kinase-Glo luminescence; active = well fitted inhibition curve with a large enough effect; note: nearly all actives have a fitted effect of over 60% in size
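Enzyme run at intermediate activity with final 0.1 mM ADP, 0.5 mM PEP (50 mM imidazole pH7.2, 50 mM KCl, 7 mM MgCl2), incubated 1 h at r.t. ATP formed read by Kinase-Glo luminescence, normalized to no-enzyme (full inhibition) and uninhibited wells.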
The depositor's hits bear a star. Shown is part of a subset that was picked to be rich in hits. Potency is the fitted concentration of half-maximal effect.

SMILES | PKM2 inh
COCCOc1ccc(C(F)(F)F)cc1Nc1nc2ccccc2o1 | 43.3%
CC(C)c1ccc(CN2CC(C(=O)Nc3ccccc3)CC2=O)cc1 (configuration not stated) | 2.3%
COc1ccc(CSc2ncnc3sccc23)cc1F | 33.9%
Cc1ccc(S(=O)(=O)N(C)CC(=O)N/N=C/c2ccc(C)o2)cc1 | 34.3%
CC(=O)Oc1ccc(C(=O)Nc2cccc(C(=O)c3cccc(NC(=O)c4ccc(OC(C)=O)cc4)c3)c2)cc1 | 32.2%
Cc1ccc(-c2nc3ccccn3c2Nc2ccccc2)o1 | 66.5%
COc1ccc(-c2nc3oc4cc(OC)ccc4c(=O)c3c(=O)n2Cc2ccco2)cc1 | 33.0%
COc1cccc(CSc2nc3ccncc3[nH]2)c1 | 14.1µM*
COc1ccc(OCC(O)CNS(=O)(=O)c2cccc(Cl)c2)cc1 (configuration not stated) | 35.8%
O=S(=O)(/N=C(/Nc1ccc(Cl)cc1Cl)c1ccccc1)c1cccs1 | 86.6%
Cc1ccc(C(=O)O/N=C(\N)c2nonc2N)cc1 | 12.6µM*
COc1cccc(CNC(=O)CCC2CCCN(C(=O)c3ccc(OC)o3)C2)c1 (configuration not stated) | 62.4%
COC(=O)[C@@]1(Cc2ccc(F)cc2)[C@H]2c3cc(C(=O)N(C)C)n(CCc4ccc(O)c(O)c4)c3C[C@H]2CN1C(=O)c1ccccc1 | 41.9%
O=CN/C=C/c1cc(O)ccc1O | 10µM*
Cc1nc([N+](=O)[O-])cn1CC(O)c1ccc(-c2ccccc2)cc1 (configuration not stated) | -6.1%
c1coc(CN(Cc2ccco2)c2ncnc3c2oc2ccccc23)c1 | 30.9%
O=c1[nH]c(CN2CCN(c3ccc(O)cc3)CC2)nc2scc(-c3ccc(Cl)cc3)c12 | 94.7%
COc1ccc(-c2csc(NC(=O)c3cccs3)c2C(=O)O)cc1OC | 22.4µM*
COc1ccc(NC(=O)/C(Cl)=C(/Cl)S(=O)Cc2ccccc2Cl)cn1 (configuration not stated) | 40.7%
Cc1ccc(S(=O)(=O)NCCc2ccncc2)cc1C | 34.2%
CC(=O)Nc1ccc(-n2nnnc2SCC(=O)Nc2cccc(NC(=O)c3ccco3)c2)cc1 | 42.8%
CS(=O)(=O)N(CC(=O)N/N=C/c1cc2c(cc1Br)OCO2)c1ccccc1Br | 42.2%
COc1ccc(S(=O)(=O)Nc2ccc(F)c(Cl)c2)cc1OC | 109.2%
Clc1ccccc1Nc1nnc(-c2ccncc2)s1 | 12.6µM*
Cc1nc(NC2=NCN(Cc3cccnc3)CN2)nc2c(C)cccc12 | 35.2%
SMILES | PKM2 inh
CCOC(=O)C(Cc1ccccc1)C(=O)Nc1nccs1 (configuration not stated) | 44.9%
CCOC(=O)c1c(-c2ccc(C)o2)csc1NC(=S)NC(=O)c1cccs1 | 37.5%
Cc1n[nH]c(=O)nc1NCc1ccco1 | 32.6%
Oc1cc2c(cc1CN1CCc3ccccc3C1)OCO2 | 32.3%
O=C(Nc1cccc(S(=O)(=O)N2CCOCC2)c1)c1cnccn1 | 40.6%
COc1ccc(/C=N/Nc2nccnc2Cl)cc1 | 12.6µM*
N#CCCSc1ccccc1NC(=O)c1ccc(S(=O)(=O)N2CCCC2)cc1 | 73.1%
O=C(O)/C=C/C(=O)Nc1ccccc1SC(F)(F)F | 52.2%
O=C(Nc1ccccc1C(=O)N/N=C/c1ccncc1)c1ccccc1 | 14.1µM*
CCN1CCN(CC(=O)Nc2cc3c(cc2C(C)=O)OCO3)CC1 | 45.2%
Cc1ccc2[nH]c(=O)cc(C(=O)OC(C)C)c2c1 | 83.5%
O=c1c2sccc2nc(SCc2ccc([N+](=O)[O-])cc2)n1Cc1ccccn1 | 38.8%
Cc1ccc(C2CC(c3ccccc3)=NN2C(=S)Nc2ccccc2)o1 (configuration not stated) | 36.2%
COc1cccc(/C=N/Nc2nccnc2Cl)c1O | 14.1µM*
O=C(O)c1ccc(NC(=S)NC(=O)c2ccc(-c3ccccc3)cc2)cc1 | 49.4%
Cc1ccnc(NS(=O)(=O)c2ccc3c(c2)CCO3)c1 | 42.2%
COc1cc(/C=N/Nc2nn3cnnc3c3ccccc23)ccc1O | 25.1µM*
O=C(COc1ccccc1C(=O)N/N=C\c1ccc(O)c(O)c1)N/N=C/c1ccc(O)c(O)c1 | 56.3%
Cc1ccc(OCc2nnc(SC(C)C(=O)O)n2-c2ccccc2)cc1 (configuration not stated) | 42.4%
COc1ccccc1-c1nc(-c2ccccn2)no1 | 7.94µM*
C/C(=N\NC(=O)CNc1ccccc1)c1ccccc1 | 59.6%
COC(=O)Nc1c(-c2ccccc2)nc2ccccn12 | 35.6%
COc1cc(S(=O)(=O)Nc2cccc(C)c2)ccc1NC(=O)c1ccncc1 | 39.3%
COc1cccc(C(c2nnnn2Cc2ccc(F)cc2)N2CCC(C(N)=O)CC2)c1OC (configuration not stated) | -8.6%
CCOc1ccc(Cc2nc(C)c(CC(=O)N3CCOCC3)c(=O)[nH]2)cc1 | -2.2%
Cn1c(=O)c(C(=O)COC(=O)c2cc(-c3ccco3)nc3ccccc23)c(N)n(CC2CC2)c1=O | 48.4%
Cc1ccc(CNC(=O)Nc2cccs2)cc1 | 83.2%
CCOC(=O)C(Nc1ccc2ccccc2c1)C(=O)OCC | 30.4%
COc1ccc(-c2ccc(=O)n(CC(=O)Nc3cccc(O)c3)n2)cc1OC | 52.7%
